Where “and” joins values, the source holds several entries; their conditions need not be identical. Equal values may be shown once. The panel holds about 79,000 compounds, 15% with a hit somewhere; the sample as a whole holds those more often. Unmarked numbers belong to inactive results. Calls of active or inactive are those of the source. Rule as the data show it: active = growth inhibition above about 70%; inactive = the rest.
What was measured:
[1] = NCI Yeast Anticancer Drug Screen. Data for the rad50 strain (AID 155);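 also: 0% = growth of vehicle-only cultures of the same strain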; details: S. cerevisiae rad50 strain growth inhibition, hits give high values; at 50.0 µM unless noted
In short: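 Compounds were tested on a yeast strain with an engineered DNA damage repair alteration; the reported value is growth inhibition normalised to vehicle treatment.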

[2] = NCI Yeast Anticancer Drug Screen. Data for the mec2-1 strain (AID 157); details: S. cerevisiae mec2-1 strain, hits give high values; at 50.0 µM unless noted
In short: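 Readout is yeast growth inhibition, normalised to vehicle-treated controls, in the mec2-1 strain exposed to compound.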

[3] = NCI Yeast Anticancer Drug Screen. Data for the sgs1 mgt1 strain (AID 161);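 also: 0% = growth of cultures given vehicle only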; details: S. cerevisiae sgs1 mgt1 strain, hits give high values; at 50.0 µM unless noted
In short: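 Growth of a repair-deficient yeast mutant was monitored after compound treatment and expressed as inhibition relative to vehicle-treated cultures.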

[4] = NCI Yeast Anticancer Drug Screen. Data for the cln2 rad14 strain (AID 165);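 also: 0% = growth equal to vehicle treated cultures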; details: S. cerevisiae cln2 rad14 strain, hits give high values; at 50.0 µM unless noted
In short: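 Relative to vehicle controls, growth inhibition of compound-treated cln2 rad14 yeast was recorded.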

[5] = NCI Yeast Anticancer Drug Screen. Data for the bub3 strain (AID 167); details: S. cerevisiae bub3 mutant strain, hits give high values; at 50.0 µM unless noted
In short: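 Growth of a checkpoint-deficient yeast mutant is measured after compound exposure. Values represent inhibition relative to vehicle.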

[6] = NCI Yeast Anticancer Drug Screen. Data for the mlh1 rad18 strain (AID 175); details: S. cerevisiae mlh1 rad18 strain growth inhibition, hits give high values; at 50.0 µM unless noted
In short: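 Test agents were incubated with a yeast strain of defined genotype (DNA damage repair defect). Inhibition of growth was derived by comparison with vehicle-exposed cultures.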

Row | Compound | growth inhibition [1] | growth inhibition [2] | growth inhibition [3] | growth inhibition [4] | growth inhibition [5] | growth inhibition [6]
1 | CCCCCCCCCCCC(=O)NC(=S)Nc1cccc(O)c1 | 84.3% (active) | 63.8% | 74.4% (active) | 90.3% (active) | 93% (active) | 81.4% (active)
2 | CC(C)(C)NC(=O)CCCl | 16.4% | 14.4% | 16.5% | 5.6% | 1.8% | 41.8%
3 | NC1CCC(C2CCC(N)CC2)CC1 (stereo not given) | 17.1% | 20.6% | 3.7% | -53% | -6.45% | -13.7%
4 | O=C(O)c1ccccc1-c1ccccc1 | -19.2% | -36.1% | -12.4% | 4.3% | -15.3% | -1.9%
5 | O=C(O)c1nc2ccccc2nc1C(=O)O | -27.9% | -7.65% | -13.4% | -17.6% | -7.95% | -3.85%
6 | CC1COC(C)(C)P(=O)(c2ccccc2)C1 (stereo not given) | -6.9% | -9% | -11.3% | 16.2% | -7.15% | -27.4%
7 | Cc1cc(Cl)c(OCC(=O)O)cc1C | -8.2% | -9.45% | -9.25% | -8.3% | -14.6% | -1.9%
8 | C/C(=C\CNc1nc(Cl)nc2nc[nH]c12)CO | -12.3% | -5.6% | -32.6% | 3.6% | -0.4% | -8.4%
9 | CC1=NN2C(c3ccc([N+](=O)[O-])cc3)=CSC2=NC(C)(C)C1 | 20.6% | -5.6% | 5.7% | -5% | -4.95% | -11.6%
10 | c1cc2c(cc1C1=NNC(c3ccc4c(c3)OCO4)=NN1)OCO2 | -13.3% | 10.2% | -7.45% | 1.4% | -4.95% | -3.05%
11 | CCCC(=O)NC1CCCCC1 | -22.2% | 8.05% | -26.9% | 26.5% | -24.1% | -23.1%
12 | Cc1ccc(OCC2OC(n3cnc4c(Cl)ncnc43)CC2Oc2ccc(C)cc2)cc1 (stereo not given) | -1.2% and 20.8% | -10.2% and 3.5% | 0.05% and 45% | -6.6% and 15.3% | -5.6% and 34% | -32.6% and -25.1%
13 | NC(=O)CC(NC(=O)CCl)C(=O)O (stereo not given) | -12.3% and -15% | -24.8% and -8.15% | 2.1% | 12.4% | -0.35% | -22.4% and -16.1%
14 | CC(Oc1c(Cl)cc(Cl)cc1Cl)C(=O)O (stereo not given) | -13.7% | -51.8% | -8.6% | 12.8% | -34.9% | -15.8%
15 | COC(=O)c1ccc(N=NN(C)CN=[N+]=[N-])cc1 | 13.3% | 19.7% | 21.2% | -21.3% | 11.3% | 3.15%
16 | CC(=O)OC[C@@]12C[C@H]3C(=O)C(C)(C)C[C@H]3[C@]1(C)[C@@H](OC(C)=O)[C@]1(O)[C@H]([C@@H](OC(=O)c3ccccc3)[C@@H](C)[C@H]1OC(C)=O)[C@H]2OC(C)=O | -13.6% | -26.9% | 3.25% | -3.25% | 10.8% | -3.15%
17 | CCOC(=O)C1=C(c2ccccc2)OC(N)=C(C#N)C1c1ccccc1Cl (stereo not given) | 28.4% | 18.7% | 24.6% | -21.4% | 39.9% | 51.5%
18 | c1c[nH]c(CN2CCOCC2)n1 | -32% | -28.9% | -43.4% | 2.5% | -38.9% | -5.15%
19 | BrC1(Br)C2CCCCCCC21 (stereo not given) | -26.6% | 4.85% | 3.15% | -6.6% | -21.1% | -29.7%
20 | Cc1ccc(S(=O)(=O)c2ccccc2)cc1 | -18.4% and 23.4% | -15.6% and -0.95% | -22.5% and 23% | 2.4% and 1.35% | -5.35% and 3.1% | -43.6% and 16.6%

Row | Compound | growth inhibition [1] | growth inhibition [2] | growth inhibition [3] | growth inhibition [4] | growth inhibition [5] | growth inhibition [6]
21 | COc1ccc(SSc2ccc(OC)cc2C(=O)O)c(C(=O)O)c1 | -4% | -19.1% | -21.1% | 1.4% | -36.1% | 1.8%
22 | CN1N=C(c2ccncc2)OC1c1cccc(F)c1 (stereo not given) | -58% | -45.4% | -25.6% | 6.5% | 4.9% | -16%
23 | O=C(O)/C(I)=C(\I)c1ccccc1 | -0.55% | -6.7% | 4.7% | -9.3% | 2.45% | 8.5%
24 | O=C(OC1c2cccc3cccc(c23)C1O)c1ccccc1 (stereo not given) | 8.2% | -2.45% | 1.55% | 2.65% | 5.85% | 1.75%
25 | CS/C(=N\c1nccs1)NC(=O)c1cccc(Cl)c1 | 7.65% | 20.4% | 30.2% | 18.8% | 22.4% | 10.8%
26 | CCCCCCCCCCCCCCCc1ccc(N)c(OC2OC(CO)C(O)C(O)C2O)c1 (stereo not given) | -2.15% and -16.8% | 6.7% and -18.2% | 8.8% and 8.55% | -8.15% and -28.3% | -5.6% and 0.95% | 18.1% and -0.4%
27 | COc1ccc(N2C(=O)C/C(=C/c3ccc(C(C)C)cc3)C2=O)cc1 | 9.35% | -0.05% | 11.9% | -60% | -13.8% | 9.15%
28 | Cc1nc2ccc(Br)cc2c(=O)n1-c1ccc(-c2n[nH]c(=S)n2-c2ccccc2)cc1 | 14% | 13.2% | 13.4% | -27.9% | 6.8% | 42.4%
29 | COC(=O)c1ccc(-n2cc(C(=O)OC)c([N+]#N)c2[O-])cc1 | 9.4% | 11.6% | -13.6% | -13.6% | 18.9% | 16.6%
30 | O=C1OCc2ccccc21 | 3.2% | 7.8% | 11.2% | -26.7% | -6.05% | 3.15%
31 | Cc1cc(C(C)(C)C)cc(CNC2CCCCC2)c1O | -4.35% | -27.4% | -25.4% | -18% | -35.2% | 10.2%
32 | CCOC(=O)c1ccc(Cn2c(C)cc(=O)n(Cc3ccc(C(=O)OCC)cc3)c2=O)cc1 | 0.25% | -14.1% | -9.9% | -27.6% | 4.05% | -7.7%
33 | O=C(O)C(c1ccccc1)N1C(=O)C(Cl)=C(Cl)C1=O (stereo not given) | -0.1% | -6.35% | 1.4% | -10.8% | 1.15% | 10.8%
34 | Cc1nc(N(C)C)oc(=O)c1CCc1ccccc1 | -5.8% | 3.8% | -0.9% | 0.2% | 6.9% | 8.9%
35 | CCN(CCO)C(=O)Nc1ccc(Cl)cc1 | -6.1% | -31.6% | 11.1% | 8.6% | 0.55% | -7.65%
36 | O=Nc1c(S(=O)(=O)O)cc2cc(S(=O)(=O)O)ccc2c1O | 41.9% | 0.55% | 45.2% | 22.4% | 23.1% | 30.4%
37 | O=C1CN(c2cccc(C(F)(F)F)c2)C(=O)CN1/N=C/c1ccc[nH]1 | -27.7% | -3.25% | 9.45% | 15.8% | -7.1% | -5.4%
38 | COC(=O)c1c(C)nc(C)c(N=O)c1-c1ccccc1C(F)(F)F | 6.4% | 5.5% | 7.45% | 20.1% | 12.4% | -44.6%
39 | Cn1c2c(c3ccccc31)CCN(CCCCN1CCN(c3ccccc3)CC1)C2=O | 3.8% | -17.5% | -36% | 3.55% | -11.2% | -7.35%
40 | Cc1cccc(C)c1I | -35% | -8.55% | -67.2% | -25.9% | -46.5% | -50.1%

Reference: PubChem BioAssay (NCI)
